Experimental findings from PubChem BioAssay (NCI) are described below.

SMILES strings stand for the structures. The panel holds about 83,000 compounds, 20% with a hit somewhere; the sample as a whole holds those more often.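 Interpretation: 100, growth as untreated; towards 0, rising growth inhibition; 0, no net growth; 0 to -100, cell death. Compounds scoring below 10 were considered active.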 A number with no mark means an inactive call. Active and inactive are the calls of the source.

Test systems include DU-145 prostate; K-562 leukemia; MALME-3M melanoma; MDA-MB-231 breast; RXF 393 renal; SF-268 CNS; SF-295 CNS; SF-539 CNS; UACC-257 melanoma; M14 melanoma; HCT-15 colon; HT29 colon; SNB-75 CNS; SNB-19 CNS; U251 CNS; PC-3 prostate; SK-MEL-5 melanoma; UACC-62 melanoma; SK-MEL-28 melanoma; LOX IMVI melanoma.
What all share (experiment): NCI-60 one-dose screen, 48 h (100 = growth as untreated, 0 = no growth, -100 = all killed)
Holding throughout (conditions): 10 µM unless noted

Take `COc1ccc(C2CC(c3cccc(OC)c3)=NN2C(=O)c2cc(OC)c(OC)c(OC)c2)cc1` (configuration not stated): the growth is -24.7% (active) in the assay with DU-145 prostate; 5.93% (active) in the assay with K-562 leukemia; 37.7% in the assay on MALME-3M melanoma; 33.6% in the assay with MDA-MB-231 breast; 23.4% with RXF 393 renal; 41.4% with SF-268 CNS. Moreover, the growth in the assay with SF-295 CNS is 7.64% (active); with SF-539 CNS it was -16% (active); in the assay on UACC-257 melanoma, 65%; in the assay on M14 melanoma it was 16.5%; with HCT-15 colon, 30.9%; with HT29 colon it was 14%. The growth is 22.3% with SNB-75 CNS; 28.5% in the assay with SNB-19 CNS; 35.5% in the assay on U251 CNS; 25.7% with PC-3 prostate; -3.53% (active) with SK-MEL-5 melanoma; 37.9% in the assay with UACC-62 melanoma. Further, the growth in the assay on SK-MEL-28 melanoma was 56.2%.

For the molecule `CS(=O)(=O)c1ccc(Nc2nc(N[C@H]3CCCC[C@H]3N)nc3cc[nH]c(=O)c23)cc1`, the growth in the assay with DU-145 prostate was 14.4%; in the assay on K-562 leukemia, 10.9%; in the assay on MALME-3M melanoma, -31.9% (active); in the assay with MDA-MB-231 breast, -12.9% (active); with RXF 393 renal, -54.7% (active); in the assay on SF-268 CNS, -22.8% (active). In addition, the growth with SF-295 CNS was 31.4%; in the assay on SF-539 CNS, -11.8% (active); with UACC-257 melanoma, -5.02% (active); with M14 melanoma, 43.5%; in the assay on HCT-15 colon it was 102%; in the assay with HT29 colon, 15.5%. Also, the growth in the assay with SNB-75 CNS was 4.36% (active); in the assay with SNB-19 CNS it was 4.85% (active); in the assay with U251 CNS it was 4.89% (active); with PC-3 prostate it was 14.2%; with SK-MEL-5 melanoma, -40.1% (active); with UACC-62 melanoma, -33.9% (active). Besides, the growth in the assay with SK-MEL-28 melanoma is 3.17% (active).

Take `O=C(COc1ccc(/C=C2\Oc3ccccc3C2=O)cc1)c1ccc(Cl)cc1`: the growth in the assay on DU-145 prostate is 119%; in the assay on K-562 leukemia, 93.7%; in the assay on MALME-3M melanoma it was 111%; in the assay with MDA-MB-231 breast it was 85.7%; in the assay on RXF 393 renal, 91.8%; in the assay with SF-268 CNS it was 106%. In addition, the growth in the assay on SF-295 CNS was 309%; with SF-539 CNS, 96.7%; with UACC-257 melanoma, 117%; in the assay on M14 melanoma, 108%; with HCT-15 colon, 106%; in the assay with HT29 colon, 107%. The growth is 103% with SNB-75 CNS; 94.3% in the assay with SNB-19 CNS; 104% in the assay on U251 CNS; 98.2% with PC-3 prostate; 109% in the assay on SK-MEL-5 melanoma; 88.2% with UACC-62 melanoma. Moreover, in the assay with SK-MEL-28 melanoma, the growth was 120%.

As to `COc1cc(C2NC(=O)c3ccccc3N2)ccc1OCCCCCOc1c(OC)cc(C2=NOC(c3cc(OC)c(OC)c(OC)c3)C2)cc1OC` (configuration not stated), the growth was 118% with DU-145 prostate; 59.7% in the assay with K-562 leukemia; 53.9% in the assay on MALME-3M melanoma; 82.5% in the assay with MDA-MB-231 breast; 104% in the assay with RXF 393 renal; 67.4% with SF-268 CNS. Besides, the growth was 24.9% in the assay on SF-295 CNS; 83.2% with SF-539 CNS; 44% in the assay with UACC-257 melanoma; 84.3% in the assay on M14 melanoma; 73% in the assay with HCT-15 colon; 94.2% with HT29 colon. Further, the growth in the assay on SNB-75 CNS was 101%; with SNB-19 CNS, 80.2%; in the assay on U251 CNS, 84.2%; in the assay with PC-3 prostate, 36.8%; in the assay on UACC-62 melanoma it was 53.3%; in the assay with LOX IMVI melanoma it was 61%. Moreover, the growth in the assay on SK-MEL-28 melanoma was 69.4%.

Take `c1ccc(Nc2nc(-c3ccccn3)cs2)nc1`: the growth in the assay on DU-145 prostate was 26.5%; in the assay on K-562 leukemia, 17.2%; in the assay with MALME-3M melanoma, 9.26% (active); in the assay on MDA-MB-231 breast, 38.9%; in the assay with RXF 393 renal, -18.8% (active); in the assay with SF-268 CNS, 20.7%. The growth with SF-295 CNS is 11.9%; with SF-539 CNS, 0.697% (active); in the assay on UACC-257 melanoma, 11.5%; in the assay on M14 melanoma, -32.8% (active); with HCT-15 colon, 20.1%; in the assay on HT29 colon, 27.4%. The growth with SNB-75 CNS is 42.7%; with SNB-19 CNS, 18.6%; in the assay with U251 CNS it was 7.62% (active); with PC-3 prostate it was 38%; in the assay with SK-MEL-5 melanoma it was 11%; with UACC-62 melanoma, -14.6% (active). Also, the growth in the assay on SK-MEL-28 melanoma is 50.3%.

For `Oc1ccc(CN2CCC(N3CCOCC3)CC2)c2cccnc12`, the growth in the assay on DU-145 prostate is 29.3%; with K-562 leukemia, 12.9%; in the assay with MALME-3M melanoma, -0.979% (active); in the assay on MDA-MB-231 breast, 31%; in the assay with RXF 393 renal, 13.1%; with SF-268 CNS, 32.3%. The growth in the assay with SF-295 CNS was 5.68% (active); in the assay with SF-539 CNS it was 13.6%; with UACC-257 melanoma, 7.47% (active); in the assay on M14 melanoma it was 24.2%; in the assay on HCT-15 colon, 17.7%; in the assay with HT29 colon, 103%. In addition, the growth with SNB-75 CNS is 32%; in the assay on SNB-19 CNS, 17.6%; with U251 CNS, 16.9%; in the assay with PC-3 prostate, 15.3%; in the assay with SK-MEL-5 melanoma, -45.8% (active); in the assay with UACC-62 melanoma it was 12.9%. For the same molecule, in the assay on SK-MEL-28 melanoma, the growth is 39.5%.

Turning to `CNS(=O)(=O)c1n[nH]nc1-c1cc(C(C)(C)C)c(O)c(C(C)(C)C)c1`, the growth in the assay with DU-145 prostate was 110%; with K-562 leukemia, 98.7%; in the assay with MALME-3M melanoma it was 88.3%; with MDA-MB-231 breast, 103%; in the assay with RXF 393 renal, 114%; in the assay with SF-268 CNS, 99.3%. The growth is 92.4% in the assay with SF-295 CNS; 99.4% in the assay with SF-539 CNS; 84.7% with UACC-257 melanoma; 95.9% in the assay on M14 melanoma; 95.3% with HCT-15 colon; 108% in the assay with HT29 colon. In addition, the growth is 80.5% in the assay with SNB-75 CNS; 107% in the assay with SNB-19 CNS; 95.5% in the assay on U251 CNS; 97.2% in the assay with PC-3 prostate; 94.2% with SK-MEL-5 melanoma; 100% in the assay with UACC-62 melanoma. The growth with SK-MEL-28 melanoma is 105%.

`CC1(C)CC[C@]2(C(=O)N3CCOCC3)CC[C@]3(C)C(=CC[C@@H]4[C@@]5(C)CC[C@H](OC(=O)c6cccnc6)C(C)(C)[C@@H]5CC[C@]43C)[C@@H]2C1`: the growth with DU-145 prostate is 60.9%; in the assay with K-562 leukemia, 36%; in the assay on MALME-3M melanoma it was 88.6%; in the assay with MDA-MB-231 breast it was 70.4%; in the assay on RXF 393 renal it was 84.3%; in the assay with SF-268 CNS, 71.1%. Besides, the growth in the assay with SF-295 CNS was 51.2%; in the assay on SF-539 CNS it was 71.5%; in the assay with UACC-257 melanoma it was 65.5%; with M14 melanoma, 72.8%; in the assay on HCT-15 colon, 49.4%; in the assay with HT29 colon, 42.3%. Besides, the growth in the assay on SNB-75 CNS was 67.7%; in the assay on SNB-19 CNS it was 67.5%; with U251 CNS it was 53.2%; in the assay with PC-3 prostate, 38.9%; with SK-MEL-5 melanoma, 54.3%; in the assay with UACC-62 melanoma, 35.7%. Moreover, the growth in the assay with SK-MEL-28 melanoma was 66.1%.
